High-throughput results deposited in PubChem BioAssay by National Center for Advancing Translational Sciences (NCATS).
FMDV antiviral = antivirals against foot and mouth disease virus | FMDV antiviral cell-based qHTS | Potency, µM (titrated, usually from 57.9 µM), inactives show at the highest dose activity change, negative = inhibition, hits mostly inhibitors | hit rate 1.2% among 410,000 | AID 1159524; calls by dose curve; tested in HEK293T cells; note: read-out not given here; potency is the fitted concentration of half-maximal effect; % is set by controls: 0 for no effect and ±100 for the full control effect; nearly all actives have a fitted effect of over 45% in size
SARS PLpro yeast = SARS-CoV PLP inhibition in yeast; S. cerevisiae expressing SARS-CoV PLpro, growth rescue; AID 485353; hit rate 0.19% among 330,000; Potency, µM (doses to about 32.9 µM), without a hit: at the top dose activity, positive = growth rescue, actives largely listed as activators; calls by dose curve; note: potency is the fitted concentration of half-maximal effect; 0% is about no effect; nearly all actives have a fitted effect of over 55% in size
HCV inh = blocks hepatitis C virus; Huh7.5.1 HCVcc-Cre infection, luciferase reporter, 44 h; Potency, µM (top dose mostly 41.8 µM), for inactives: at the highest dose activity change, negative = inhibition, most hits filed as inhibitors; hit rate 3.4% among 340,000; AID 651820; active = well fitted inhibition curve with a large enough effect; inconclusive = small, poorly fitted or top-dose-only effect, or another doubt; inactive = no such curve, though single readings can be large or run the other way; note: potency is the fitted concentration of half-maximal effect; % is set by controls: 0 for no effect and ±100 for the full control effect
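Cells seeded at 1,000/well and cultured 4 h, then compounds added followed by HCVcc-Cre virus (~0.5 moi). After 44 h further culture, luciferase substrate was added, plates held 15 min at room temperature, and luminescence read for 15 sec.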
LASV entry inh = Lassa virus entry inhibition | Potency, µM (top dose mostly 37.9 µM), for the others: at the highest dose activity change, negative = inhibition, most hits filed as inhibitors | Lassa virus pseudotype entry inhibition, cell reporter | hit rate 1.2% among 300,000 | AID 540256; calls by dose curve; tested in HEK293 cells; note: potency is the fitted concentration of half-maximal effect; % is set by controls: 0 for no effect and ±100 for the full control effect; nearly all actives have a fitted effect of over 50% in size
MARV entry inh = blocks Marburg virus binding to or entry into cells | Potency, µM (top dose mostly 37.8 µM), without a hit: at the top dose activity change, negative = inhibition, actives largely listed as inhibitors | Marburg virus pseudotyped entry inhibition, cell reporter | AID 540276 | hit rate 1.8% among 300,000; calls by dose curve; tested in HEK293 cells; note: potency is the fitted concentration of half-maximal effect; % is set by controls: 0 for no effect and ±100 for the full control effect
HCMV inh = blocks human cytomegalovirus replication; HFF cells, HCMV-luciferase reporter, 72 h; active compounds read low; activity change, negative = inhibition, % at 57.5 µM; hit rate 4.5% among 410,000; AID 1259415; in the data active = activity change below about -60%; inconclusive = no clear call, values can overlap the other calls; inactive = above about -39%; note: % is set by controls: 0 for no effect and ±100 for the full control effect
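Compounds were evaluated in HFFs infected with an HCMV luciferase reporter virus (MOI 1 PFU/cell). Luciferase in lysates collected 72 h post infection served as the replication measure.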
Numbers without * were called inactive; ! = a repeat was not active; [ ] = another dose, or the depositor's remark. Hits are enriched below; roughly 8% of the tested compounds scored in any of these assays.

How did Cc1cccc(-c2noc(CN(C(=O)c3c(-c4ccccc4Cl)noc3C)C(C)C)n2)c1 do in these assays?
FMDV antiviral: -13.6%; SARS PLpro yeast: -8.3%; HCV inh: 10µM*; MARV entry inh: -1.8%; HCMV inh: 17.5

How did N#Cc1ccc(OCC(O)CN2CCN(CC(O)COc3ccc(C#N)cc3)CC2)cc1 (stereo not drawn) do in these assays?
FMDV antiviral: inconclusive; SARS PLpro yeast: -1.3%; HCV inh: 19.1%; LASV entry inh: -23.2%; MARV entry inh: inconclusive; HCMV inh: 4.6

Results for O=C1Nc2ccccc2C12OCCCO2 ?
FMDV antiviral: -20.2%; SARS PLpro yeast: 3.6%; HCV inh: -0.2%; LASV entry inh: 3.2%; MARV entry inh: inconclusive; HCMV inh: 58.1

How did CNC(=O)c1ccc(-c2sc3nc(N4CCOCC4)c4c(c3c2N)CCCC4)o1 do in these assays?
FMDV antiviral: inconclusive; SARS PLpro yeast: -8.8%; HCV inh: 11.2µM*; LASV entry inh: -2.5%; MARV entry inh: -14.7%; HCMV inh: -11.0

What do the screens show for `O=C(O)CCC(=O)NNC(=O)COc1ccc(Cl)cc1Cl`?
FMDV antiviral: 9.6%; SARS PLpro yeast: 0.5%; HCV inh: -22.3%; LASV entry inh: 0.4%; MARV entry inh: -10.9%[46.1 µM]; HCMV inh: -78.6*

What do the screens show for `COc1ccc(-c2cc(C(F)(F)F)nc(S(C)(=O)=O)n2)cc1`?
FMDV antiviral: 20µM*; SARS PLpro yeast: -35.9%; HCV inh: inconclusive; LASV entry inh: 23.1µM*; MARV entry inh: 13µM*!; HCMV inh: -104.6*

How did c1ccc(COc2ccc(OCCCN3CCCC3)cc2)cc1 do in these assays?
FMDV antiviral: -16.2%; SARS PLpro yeast: -3.4%; HCV inh: 10µM*; LASV entry inh: inconclusive; MARV entry inh: 13µM*; HCMV inh: 10.7

Results for CCN(CC)c1ccc(/C=N/NC(=O)c2ccccn2)cc1 ?
FMDV antiviral: -9.7%; SARS PLpro yeast: -1.8%; HCV inh: inconclusive; LASV entry inh: 11.2µM*; MARV entry inh: inconclusive; HCMV inh: 81.5

What do the screens show for `O=c1c2c3c(sc2n(CCN2CCCCC2)c(=O)n1Cc1ccco1)CCCCC3`?
FMDV antiviral: -8.8%; SARS PLpro yeast: -0.5%; HCV inh: inconclusive; LASV entry inh: 10.4%; MARV entry inh: 16.4µM*; HCMV inh: -32.1

Results for CC[C@@H]1CCC[C@@H](O)[C@@H](C)C(=O)O[C@H](C)[C@@H](C)C/C=C(C)/C(OC)=C\C(=O)N(C)C([C@@H](C)CC)C(=O)N(C)[C@@H](C(C)C)C(=O)N(C)[C@@H](COC)C(=O)N2CCC[C@H]2C(=O)N(C)[C@@H](C(C)C)C(=O)N2CCC[C@H]2C(=O)O1 (stereo partly drawn) ?
FMDV antiviral: inconclusive; HCMV inh: -101.9*

What do the screens show for `CCCCCn1c(=O)[nH]c2cc(C(=O)N3CCN(c4cc(Cl)ccc4C)CC3)ccc2c1=O`?
FMDV antiviral: -19.0%; LASV entry inh: 1.6%[46.1 µM]; MARV entry inh: -3.4%[46.1 µM]; HCMV inh: -9.5

Results for CC(=O)N(Cc1cc2c(C)cc(C)cc2[nH]c1=O)C1CCCCC1 ?
FMDV antiviral: -19.2%; SARS PLpro yeast: -7.1%; HCV inh: -20.6%; LASV entry inh: -22.2%; MARV entry inh: inconclusive; HCMV inh: 8.2

Results for C[n+]1c2n(c3ccccc31)N=C(c1ccc(Cl)cc1)CS2 ?
FMDV antiviral: inconclusive; SARS PLpro yeast: -28.9%; HCV inh: inconclusive; LASV entry inh: inconclusive; MARV entry inh: inconclusive; HCMV inh: -96.0*

What do the screens show for `CCCCN(C)CCNC(=O)c1c2c(nc3ccccc13)C(=O)N(C1CCCCC1)C2`?
FMDV antiviral: -6.4%; LASV entry inh: -0.9%[46.1 µM]; HCMV inh: 31.2

Results for CC1CCCCC12NC(=O)N(CC(=O)OCc1ccccc1Cl)C2=O (stereo not drawn) ?
FMDV antiviral: inconclusive; SARS PLpro yeast: 0.3%; HCV inh: -8.1%; LASV entry inh: -17.9%[46.1 µM]; MARV entry inh: -15.0%; HCMV inh: -7.5

How did COC(=O)c1ccc2c(=O)n(Cc3ccc4c(c3)OCO4)c(=S)[nH]c2c1 do in these assays?
FMDV antiviral: -14.2%; SARS PLpro yeast: -1.5%; HCV inh: 3.4%; HCMV inh: -36.7

What do the screens show for `COC(=O)C1=CN(c2cccc(C)c2)C=C(C(=O)OC)C1c1cc(OC)c(O)c([N+](=O)[O-])c1`?
FMDV antiviral: -13.0%; SARS PLpro yeast: -5.1%; HCV inh: 3.1%; LASV entry inh: 4.11µM*; MARV entry inh: inconclusive; HCMV inh: 117.6

What do the screens show for `O=S(=O)(c1ccccc1)c1nnn2c1nc(NCc1ccccc1)c1cc(Cl)ccc12`?
FMDV antiviral: 9.4%; MARV entry inh: inconclusive; HCMV inh: 3.5

What do the screens show for `CCc1ccc2nc(Nc3ccc(OC)cc3OC)c(C#N)cc2c1`?
FMDV antiviral: 12.6%; SARS PLpro yeast: 0.7%; HCV inh: 3.55µM*; LASV entry inh: 20.4%[46.1 µM]; MARV entry inh: -4.6%; HCMV inh: -7.5

What do the screens show for `O=C(CSc1ncc2c(n1)-c1ccccc1N(Cc1ccc(Cl)cc1)S2(=O)=O)c1ccc(Cl)cc1`?
FMDV antiviral: -4.1%; LASV entry inh: inconclusive; HCMV inh: 0.1

Results for O=C(COc1ccc(Br)cc1Br)NC(=O)NC1CCCC1 ?
FMDV antiviral: 28.9%; SARS PLpro yeast: -0.4%; HCV inh: 10.2%; LASV entry inh: -9.2%; MARV entry inh: inconclusive; HCMV inh: 58.7

What do the screens show for `COc1ccc(-c2cc3nc(C)c(CCC(=O)NC(C)c4ccccc4)c(C)n3n2)c(OC)c1` (stereo not drawn)?
FMDV antiviral: -10.4%; LASV entry inh: -4.4%[46.1 µM]; MARV entry inh: inconclusive; HCMV inh: -18.6

Results for C/C(=N\NC(=O)c1nnn(-c2nonc2N)c1CN(C)c1ccccc1)c1ccccn1 ?
FMDV antiviral: -10.4%; SARS PLpro yeast: 10.8%; HCV inh: 4.47µM*

Results for CC(=NNc1nc2ccccc2o1)c1cc2ccccc2cn1 ?
FMDV antiviral: -20.3%; HCV inh: inconclusive; LASV entry inh: 0.794µM*; MARV entry inh: 0.355µM*; HCMV inh: -99.1*

Results for CCOC(=O)N1CCN(C(=O)c2cc3c(s2)-c2ccc(Cl)cc2S(=O)(=O)C3)CC1 ?
FMDV antiviral: inconclusive; SARS PLpro yeast: -1.6%; HCV inh: -9.1%; HCMV inh: -62.0*

How did COc1ccc(Cl)cc1NC(=O)CNc1ccccc1CN(C)C1CCCCC1 do in these assays?
FMDV antiviral: inconclusive; SARS PLpro yeast: 0.0%; HCV inh: -28.3%; LASV entry inh: inconclusive; MARV entry inh: 2.51µM*; HCMV inh: 3.3

How did Cc1ccc(C)c(-c2nnc(NC(=O)C3=COCCO3)o2)c1 do in these assays?
FMDV antiviral: 18.1%; SARS PLpro yeast: -10.5%; HCV inh: 3.6%; LASV entry inh: -0.6%; MARV entry inh: inconclusive; HCMV inh: 24.8

What do the screens show for `O=c1c2cc(N3CCOCC3)ccc2[nH]c(=S)n1CCCN1CCCCCC1`?
FMDV antiviral: -12.3%; SARS PLpro yeast: 3.0%; HCV inh: inconclusive; LASV entry inh: -2.1%; MARV entry inh: 18.3µM*; HCMV inh: 11.2

Results for COc1cccc([C@H]2Oc3ccc(OC)cc3/C(=N\OC[C@@H](O)COCc3ccco3)[C@@H]2O)c1 ?
MARV entry inh: 13.6%[14.2 µM]
